Compounds with a hit are over-represented: about 8% of the library has one in this group of screens.
HCMV antiviral = qHTS Assay for inhibitors of the human cytomegalovirus (HCMV); 410,000 compounds, 4.5% hits; AID 1259415, 2018; HFF cells, HCMV-luciferase reporter, 72 h; active compounds read low; activity change, negative = inhibition, % at 57.5 µM; in the data active = activity change below about -60%; inconclusive = no clear call, values can overlap the other calls; inactive = above about -39%; note: % is set by controls: 0 for no effect and ±100 for the full control effect
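Two compound doses tested in HFFs infected with HCMV-luciferase, MOI 1 PFU/cell, 72 h at 37C. Lysate luminescence read with OneGlo; data normalized against buffer-only and 10uM Salinomycin inhibitor controls.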
FMDV antiviral = High Throughput Screening for Foot and Mouth Disease Virus Antivirals; AID 1159524, 2015; 410,000 compounds, 1.2% hits; Potency, µM (doses to about 57.9 µM), without a hit: top-dose activity change, negative = inhibition, actives largely listed as inhibitors; FMDV antiviral cell-based qHTS; calls by dose curve; tested in HEK293T cells; note: read-out not given here; potency is the fitted concentration of half-maximal effect; % is set by controls: 0 for no effect and ±100 for the full control effect; nearly all actives have a fitted effect of over 45% in size
SARS PLP yeast = qHTS of Yeast-based Assay for SARS-CoV PLP. S. cerevisiae expressing SARS-CoV PLpro, growth rescue. Potency, µM (series often up to 32.9 µM), for the others: at the highest dose activity, positive = growth rescue, usual class: activators. 330,000 compounds, 0.19% hits. AID 485353, 2010; calls by dose curve; note: potency is the fitted concentration of half-maximal effect; 0% is about no effect; nearly all actives have a fitted effect of over 55% in size
LASV entry inh = qHTS for Inhibitors of binding or entry into cells for Lassa Virus; Lassa virus pseudotype entry inhibition, cell reporter; 300,000 compounds, 1.2% hits; Potency, µM (titrated, usually from 37.9 µM), for the others: at the highest dose activity change, negative = inhibition, usual class: inhibitors; calls by dose curve; tested in HEK293 cells; note: potency is the fitted concentration of half-maximal effect; % is set by controls: 0 for no effect and ±100 for the full control effect; nearly all actives have a fitted effect of over 50% in size
MARV entry inh = qHTS for inhibitors of binding or entry into cells for Marburg Virus; Potency, µM (top dose mostly 37.8 µM), inactives show top-dose activity change, negative = inhibition, usual class: inhibitors; AID 540276, 2011; 300,000 compounds, 1.8% hits; Marburg virus pseudotyped entry inhibition, cell reporter; calls by dose curve; tested in HEK293 cells; note: potency is the fitted concentration of half-maximal effect; % is set by controls: 0 for no effect and ±100 for the full control effect
HCV inhibitor = qHTS Assay for Inhibitors of Hepatitis C Virus (HCV); Huh7.5.1 HCVcc-Cre infection, luciferase reporter, 44 h; Potency, µM (highest dose often 41.8 µM), for inactives: at the top dose activity change, negative = inhibition, actives largely listed as inhibitors; 340,000 compounds, 3.4% hits; AID 651820, 2012; active = well fitted inhibition curve with a large enough effect; inconclusive = small, poorly fitted or top-dose-only effect, or another doubt; inactive = no such curve, though single readings can be large or run the other way; note: potency is the fitted concentration of half-maximal effect; % is set by controls: 0 for no effect and ±100 for the full control effect
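1,000 cells/well; 4 h culture; + compound; + HCVcc-Cre (~0.5 moi); 44 h; luciferase substrate, RT 15 min; read 15 sec.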
Numbers without * were called inactive; u = inconclusive; x = no result given; [ ] = remark or other dose.

SMILES	HCMV antiviral	FMDV antiviral	SARS PLP yeast	LASV entry inh	MARV entry inh	HCV inhibitor
Cc1cccc(NC(=S)NNc2ncc(C(F)(F)F)cc2Cl)c1	u	u	u	18.4µM*	u	11.2µM*
O=C(Nc1ccc(Oc2ccccc2)nc1)C1CCN(Cc2cccc(F)c2)CC1	-68.8*	u	2.3%	-15.2%	u	x
CCCn1c(CCC(=O)Nc2ccccc2Cc2ccccc2)nc2cc(S(=O)(=O)N3CCOCC3)ccc21	-2.6	-10.8%	7.4%	u	12.6µM*	u
O=C(CN(C1CCCCC1)S(=O)(=O)c1ccccc1)NCc1ccco1	21.6	x	14.1%	-25.4%	-0.7%	-5.9%
COc1ccc(NC(=O)CN2C(=O)NC(c3ccccc3)(c3ccccc3)C2=O)cc1	-17.3	0.0%	-1.7%	u	u	u
CCN1CCN(Cc2ccc(NC(=O)c3cc(NC(=O)c4cnnc5ccccc45)cc(OC)c3)cc2C(F)(F)F)CC1	-93.7*	-19.1%	-0.4%	x	x	u
NC(=O)c1cc([N+](=O)[O-])ccc1NCc1ccc(N)cc1	-6.3	8.91µM*	4.1%	x	x	-5.4%
O=C1CSc2ccc(S(=O)(=O)N3CCN(c4ccccc4F)CC3)cc2N1	-76.1*	u	0.3%	x	x	u
CCOc1ccc(NC(=O)c2ccc3c(c2)CCN3S(=O)(=O)c2ccc(Cl)cc2)cc1	-14.1	0.0%	x	u	u	x
CCN(CC)CCNC(=O)CCn1c(=O)c2cccn2c2cccnc21	1.0	0.1%	x	3.7%[46.1 µM]	x	x
CC1=Nc2cc(C(=O)NCCCN3CCOCC3)ccc2Sc2c(C)ccc(C)c21	-68.5*	-9.3%	-15.4%	u	u	u
Cc1ccc(-n2c(SCC(=O)Nc3cc(C)on3)nc3c([nH]c4ccccc43)c2=O)cc1	-70.0*	-7.6%	1.3%	x	1.7%	u
N#CC(C#N)=C(Nc1ccc(F)cc1)SCc1cccc(F)c1	-98.6*	u	-4.8%	12.6µM*	7.08µM*	10µM*
COc1ccccc1N1CCN(/N=C/c2ccc(Cl)c([N+](=O)[O-])c2)CC1	-10.0	27.3%	-8.3%	x	x	-16.3%
CCN(C)C(=O)C1=CN2CCN(Cc3ccccc3C(F)(F)F)C(=O)N=C2O1	14.3	x	x	x	x	x
COc1ccc([C@H]2CC(=O)C=C(c3cc(Cl)ccc3C)C2)cc1	-35.8	-21.7%	-8.5%	x	x	-22.3%
O=C(O)c1ccc(N/N=C/c2c[nH]c3ccccc23)cc1	-65.0*	6.31µM*	-2.3%	x	x	12.7%
CSc1nnc(NC(=O)c2nc(S(=O)(=O)Cc3ccccc3)ncc2Cl)s1	-101.7*	6.31µM*	1.3%	u	u	12.6µM*
CCCNC(=O)c1ccc2c(c1)N=C(C)c1c(C)ccc(C)c1S2	-102.0*	-20.7%	x	u	u	x
CCOC(=O)c1ccc(NC(=O)C(CC)Sc2nc3ncccc3o2)cc1 (centres undefined)	25.8	-2.8%	x	7.5%[46.1 µM]	x	x
O=C(Nc1nc2c(s1)CCCC2)c1ccc(S(=O)(=O)N2CCCc3ccccc32)cc1	-85.3*	u	-11.0%	u	23.1µM*	u
COc1ccc(NC(=O)C2=C(C)Nc3nc(CCCO)nn3C2c2ccc(O)cc2)cc1 (centres undefined)	3.4	-8.3%	x	u	x	x
Cc1ccc(C(=O)NC2CC3CCCC(C2)N3Cc2ccccc2)cc1 (centres undefined)	60.7	-16.0%	0.9%	-2.0%	-16.2%	8.7%
COc1ccc(-c2cc(C(=O)Nc3cnn(Cc4ccc(F)cc4)c3)no2)cc1OC	-7.4	-12.6%	x	u	-22.6%[46.1 µM]	x
CCN1CCN(Cc2ccc(NC(=O)c3cc(NC(=O)c4cncc(-c5ccc(C#N)cc5)c4)cc(OC)c3)cc2C(F)(F)F)CC1	-99.4*	-22.3%	-0.8%	x	x	-13.2%[8.37 µM]
SMILES	HCMV antiviral	FMDV antiviral	SARS PLP yeast	LASV entry inh	MARV entry inh	HCV inhibitor
O=C(COc1ccc(F)cc1)OCc1cc(=O)n2nc(C3CC3)sc2n1	-1.4	-25.7%	x	27.1%[46.1 µM]	x	x
CC(C)NC(=O)C1CCC(Cn2c(=O)c3sccc3n(CC(=O)NCc3ccccc3)c2=O)CC1 (centres undefined)	19.5	-3.3%	x	u	x	x
CS(=O)(=O)Nc1ccc(-c2nc3ccccc3s2)cc1	12.3	0.0%	x	u	u	x
CCN(CC)C1=N/C(=C\c2ccc(OC)cc2)C(=O)N1c1ccccc1	-73.8*	u	-9.3%	0.891µM*	u	u
COc1ccc(C(=O)Nc2cccc(C)n2)cc1S(=O)(=O)N1CCCc2ccccc21	-72.4*	-26.6%	x	u	u	2.51µM*
O=C(c1ccc(S(=O)(=O)Cc2ccccc2F)c([N+](=O)[O-])c1)N1CCCCCC1	u	u	4.4%	-8.8%	u	u
Cc1cc(Cl)c2oc(C(=O)NCCC3CCCCO3)c(C)c2c1 (centres undefined)	74.6	44.6%	-7.7%	u	u	25.1µM*
CCC(=O)N1CCc2cc(CNS(=O)(=O)c3cc(Cl)ccc3OC)ccc21	-23.3	54.4%	x	-2.1%[46.1 µM]	x	x
CCN1Cc2cccc(C(=O)Nc3ccc(F)cc3)c2C1=O	-24.7	-11.2%	x	u	u	x
CC(=O)c1ccc(-c2cccc([C@H]3[C@@H]4C=CC[C@@H](C)[C@@H]4C(=O)N3Cc3ccccc3)c2)cc1	-7.1	-3.1%	-0.7%	x	x	11.2µM*
CCOC(=O)C1=C(C)C(c2cccc(Oc3ccccc3)c2)NC(=S)N1 (centres undefined)	u	28.2µM*	0.9%	8.91µM*	u	u
COC(=O)c1ccc(Oc2cc(C)nc(-n3nc(C)cc3C)n2)cc1	-75.9*	-25.6%	-4.8%	-28.8%	u	u
COc1cccc(CNC(=O)c2oc3ccc4c(c3c2C)C(=O)CC(C)(C)O4)c1OC	-6.1	9.8%	x	x	18.5%[46.1 µM]	x
Cc1ccc2c(c1)C=CC(C#N)N2C(=O)c1ccccc1 (centres undefined)	2.1	u	11.2µM*	u	u	u
CC12Cc3cn[nH]c3C=C1CCC1C2CCC2(C)C1CCC2(C)O (centres undefined)	-2.4	-14.5%	x	-9.6%[46.1 µM]	-11.7%[46.1 µM]	-6.8%
Cc1cc(Cl)cc(C)c1OCCCCCn1ccnc1	-22.9	u	-2.2%	x	x	u
CCn1c(SCC(=O)N/N=C/c2cc(OC)c(OC)c(OC)c2)nc2ccccc21	-18.2	25.1µM*	27.0%	-16.2%	u	u
O=C(Cc1cccs1)N/N=C/c1ccccc1	55.2	19.4%	-2.3%	u	-4.7%[46.1 µM]	-4.3%
CCc1nc(N2CCN(C(=O)c3ccco3)CC2)c2c3c(sc2n1)CCCC3	-23.8	u	-12.6%	u	u	u
CCc1ccc(-n2c(N3CCN(c4cccc(C)c4C)CC3)nc3ccccc3c2=O)cc1	u	-17.3%	x	-1.7%[46.1 µM]	7.0%[46.1 µM]	x
CCn1c(SCC(N)=O)nc2cc(S(=O)(=O)N3CCOCC3)ccc21	17.8	0.4%	0.6%	-3.6%	12.5%[46.1 µM]	4.4%
CN(C)C(=O)c1ccc(Nc2cc3c(cn2)cc(-c2cccnc2)n3Cc2ccccc2)cc1	-12.9	x	x	x	x	x
Cc1ccc(CN2C3CCCC2CC(NC(=O)c2ccc(F)cc2)C3)cc1 (centres undefined)	8.5	-6.5%	-6.1%	-13.1%	7.08µM*	-9.4%

High-throughput results (PubChem)
